# Sa ugtP lethal: growth inhibition of ugtP-null S. aureus, primary screen, RN4220 ugtP deletion, OD600 | AID 1259309, 2017 | 0.54% of 330,000 active | growth inhibition, % (test concentration not listed) | 16 h; in the data active means growth inhibition above about 68%;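 further: plate controls were untreated wells for no effect and antibiotic for full effect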
# RN4220 kill: growth inhibition of S. aureus RN4220, primary screen, OD600 | AID 1259311, 2017 | 0.33% of 330,000 active | 16 h | inhibition, % (concentration not given with the values); in the data active means inhibition above about 85%;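 further: plate controls were untreated cells for no effect and reference antibiotic for full effect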
# TcdB GH inh: TcdB glycohydrolase inhibitors, primary screen, biochemical, single point, plate reader; Toxin B (Clostridioides difficile), P18177; TcdB glycohydrolase enzymatic assay; inhibition, % at 9.99 µM; 0.24% of 350,000 active; in the data active means inhibition above about 10%
# PfHsp40 rescue: rescue of yeast from PfHsp40 toxicity, primary screen, S. cerevisiae, ATP luminescence; S. cerevisiae expressing PfHsp40, growth rescue; growth rescue, % at 12.5 µM; 0.68% of 340,000 active; AID 504582, 2011; in the data active means growth rescue above about 28%, passing the limit was not always enough; inconclusive means no clear call, values can overlap the other calls;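 further: yeast W303a lacking pdr1 and pdr3 grown in galactose medium; growth measured after three days at 30 °C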
# PrP 5UTR inh: inhibition of PrP 5' UTR reporter expression; cell-based PrP 5' UTR mRNA reporter, plate reader; inhibition, % (test concentration not listed); 0.35% of 340,000 active; AID 488862, 2010; in the data active means inhibition above about 52%; further: 0 = median of the neutral control wells
# An asterisk follows results filed as active; ? = inconclusive; / = not tested or not shown; ! = not confirmed by another sample. Rows were chosen to be rich in hits. Some 1.2% of all compounds tested hit in one or more screens of this group.
SMILES,Sa ugtP lethal,RN4220 kill,TcdB GH inh,PfHsp40 rescue,PrP 5UTR inh
Clc1ccccc1CSc1nnc([C@@H]2CCCN2)o1,10,4,-4,-2,-10
Cc1ccc(S(=O)(=O)CC(=O)c2ccccc2)cc1,-2,1,/,-1,-32
Cc1cc(C)c2nc(N3C(=O)C(O)=C(C(=O)c4ccco4)C3c3cccc(O)c3)sc2c1 (stereo not drawn),88*,54,1,-1,0
CC(C)NC(=O)N(C)C[C@@H]1OCCCC[C@H](C)Oc2ccc(NS(=O)(=O)c3cccs3)cc2C(=O)N([C@@H](C)CO)C[C@@H]1C,/,/,1,/,/
O=C(NCC[C@@H]1CC[C@H](NC(=O)C2CC2)[C@@H](CO)O1)c1cnccn1,/,/,-1,/,/
COc1ccc(C(=O)C(C#N)=NNc2cccc([N+](=O)[O-])c2)cc1,87*,86*,/,/,/
CCOC(=O)[C@@H]1[C@H]2COc3ccc(Br)cc3[C@@H]2N2C(=O)N(c3ccc(Br)cc3)C(=O)[C@]12C,/,/,14*!,0,-20
COc1ccc(C(=O)NC(=S)Nc2ccccc2N2CCCCC2)cc1[N+](=O)[O-],94*,0,/,2,-8
COc1ccccc1C(=O)NNC(=S)NC(=O)c1ccco1,33,66,/,71*,-18
CCOc1ccc(-n2c(Cc3cc(=O)[nH]c(=O)[nH]3)nnc2SCC(=O)NC2CCCC2)cc1,1,1,-9,0,-10
C[C@@H]1CN([C@H](C)CO)S(=O)(=O)c2ccc(C#CC(C)(C)O)cc2O[C@@H]1CN(C)C,/,/,1,/,/
Cc1ccc(Cl)cc1N1CCN(C(=O)c2ccc(CS(=O)Cc3ccc(Cl)cc3)o2)CC1 (stereo not drawn),96*,-8,2,11,-12
O=c1cc(N=Nc2ccc(Cl)cc2)[nH]c(=O)[nH]1,100*,100*,1,3,-28
C[C@@H]1CN([C@H](C)CO)C(=O)Cc2cc(NS(=O)(=O)c3cccs3)ccc2O[C@@H]1CN(C)S(=O)(=O)c1ccc(Cl)cc1,/,/,-1,/,/
Nc1ccn(Cc2ccccc2)n1,4,12,0,1,0
O=C(O)c1ccc(NN=Cc2ccncc2)cc1,10,3,/,/,/
COc1ccccc1NC(CC(=O)c1ccccc1)C(=O)OCC(=O)c1ccc(C)cc1 (stereo not drawn),84*,6,1,-1,-163
O=[N+]([O-])c1ccccc1-c1cc(-c2ccccc2O)n[nH]1,-13,1,/,49*,-59
CC(C)[C@H](N)C(=O)NCC1CCC(C(=O)N[C@@H](Cc2ccccc2)C(=O)O)CC1 (stereo partly drawn),-6,-3,/,/,/
O=C(c1ccc([N+](=O)[O-])o1)N1CCc2ccccc2C1,2,9,0,53*,-8
COc1ccc2c(c1)C(=NO)c1cc(OC)ccc1-2,100*,-3,/,0,-29
O=C(NN=Cc1cc([N+](=O)[O-])ccc1O)C1C2CCCCC21 (stereo not drawn),75,89*,/,/,/
COC(=O)CCC(=O)NC(=S)Nc1ccc(S(=O)(=O)Nc2cc(C)on2)cc1,13,5,0,-1,-37
O=c1cc(CO)oc(C(Nc2ccccn2)c2ccc(C(F)(F)F)cc2)c1O (stereo not drawn),3,5,/,128*,-10
CCOC(CCNC(=O)c1cn(CCOC)c(=O)c2c1c1ccccc1n2C)OCC,2,2,21*,1,-10
SMILES,Sa ugtP lethal,RN4220 kill,TcdB GH inh,PfHsp40 rescue,PrP 5UTR inh
COc1ccccc1NC(=O)N[C@H]1CC[C@H](CC(=O)N2CCC(Cc3ccccc3)CC2)O[C@@H]1CO,/,/,-4,/,/
CC(C)CC(=O)NC(=S)Nc1ccc(S(=O)(=O)N2CCCC2)cc1,87*,4,0,0,-12
CCN(CC)S(=O)(=O)c1ccc(/C(O)=C2/C(=O)C(=O)N(CCOC)C2c2ccccc2)cc1 (stereo not drawn),3,1,/,97*,-9
C[C@H]1CN([C@@H](C)CO)S(=O)(=O)c2ccc(C3=CCCCC3)cc2O[C@@H]1CN(C)C(=O)c1ccncc1,/,/,1,/,/
Cc1cc(N2CCN(C)CC2)nc2ccc(NC(=S)NCCN3CCc4ccccc4C3)cc12,0,3,3,49*,-10
O=C(Nc1ccc(Cl)cc1C(=O)Nc1ccc(Br)cn1)c1ccco1,-18,3,/,270*,-40
CCOC(=O)C1(Cc2ccccc2)CCCN(CCO)C1 (stereo not drawn),2,2,-1,0,-64
FC(F)(F)c1cccc(NC(=S)NCC2COc3ccccc3O2)c1 (stereo not drawn),83*,54,/,2,-19
CCC[C@@H](CN1CCC[C@H]1CN1C(N)=NC[C@H]1CC(C)C)N1C[C@@H]([C@H](C)CC)N(CCc2ccc(Cl)c(Cl)c2)C1=N,100*,100*,2,-1,22
CC[C@@H](C)[C@@H]1CN([C@@H](CN2CCC[C@H]2CN2C(N)=NC[C@H]2CC(C)C)C(C)C)C(=N)N1CCCC1CCCC1,101*,100*,1,1,-5
C[C@H]1CN([C@@H](C)CO)C(=O)c2cccc(NS(C)(=O)=O)c2O[C@@H]1CN(C)Cc1ccc(Oc2ccccc2)cc1,/,/,1,/,/
C/C(=N\NC(=O)CSc1nnc(C)s1)c1ccc(O)cc1,/,/,-14,-1,-13
C[C@H](CO)N1C[C@H](C)[C@H](CN(C)Cc2ccccc2)Oc2c(NS(=O)(=O)c3ccc(F)cc3)cccc2C1=O,/,/,-2,/,/
CC12CCC(C(=O)NN=Cc3ccc(O)cc3O)(OC1=O)C2(C)C (stereo not drawn),3,1,/,/,/
COc1ccc2c3c(n(C)c2c1)[C@@H](CO)NCC31CCN(C(=O)Nc2ccccc2F)CC1,/,/,0,/,/
Cc1noc(C)c1S(=O)(=O)Nc1ccc2c(c1)C(=O)N([C@@H](C)CO)C[C@H](C)[C@H](CN(C)C)O2,/,/,1,/,/
O=C(O)CCC(=O)CCC(=O)c1ccccc1,-2,1,/,0,-37
C[C@@H]1CN([C@H](C)CO)C(=O)c2cccc(NS(=O)(=O)c3ccccc3)c2O[C@H]1CN(C)S(=O)(=O)c1cn(C)cn1,/,/,0,/,/
CC(C)Oc1cccc(C(=O)C2CCCN(C(=O)c3cncs3)C2)c1 (stereo not drawn),2,1,-1,1,-3
CCOC(=O)c1cn(C2CC2)c2c(F)c(F)c(F)cc2c1=O,10,5,1,1,-11
Nc1ccc(O)c(-c2nc3ccccc3s2)c1,-2,-4,/,1,-28
CC1CCN(c2nc(-c3ccccc3)cc(C(F)(F)F)n2)CC1,88*,0,/,1,-22
O=C(O)c1ccc(N/N=C/C2=Cc3ccccc3OC2)cc1,/,/,0,179*,-108
CC(=NNC(=O)c1cccc(NN=C(C)c2ccncc2)c1)c1ccncc1,64,8,/,/,/
COc1ccc(C=C2SC(=S)NC2=O)c(OC)c1OC,/,/,3,-2,2
SMILES,Sa ugtP lethal,RN4220 kill,TcdB GH inh,PfHsp40 rescue,PrP 5UTR inh
CN(C)c1ccc(C=Cc2cc[n+](C)c3ccccc23)cc1,93*,95*,/,/,/
CC(C)C1S/C(=N/N=C/c2ccco2)NC1=O (stereo not drawn),/,/,/,58*,-27
CN(C)c1nc(SCc2ccccc2Cl)nc2c1CCCC2,26,-10,/,155*,3
CC(=O)c1cccc(-c2ccnc3c2CC(C(=O)NCc2ccccc2)O3)c1 (stereo not drawn),/,/,10*,/,/
Cc1c2cc[n+](CCN3CCCCC3)cc2c(C)c2c1[nH]c1ccc(O)cc12,/,/,/,53*,-43
Cc1ccccc1S(=O)(=O)N1[C@@H](c2ccc(Br)cc2)C(C(=O)O)=CC[C@H]1c1ccc(Cl)cc1,17,11,-4,9,0
O=C([C@H]1N[C@H]2c3ccc(-c4ccc(F)cc4)c(=O)n3C[C@H]2[C@@H]1CO)N1CCc2ccccc2C1,/,/,-3,/,/
